Results filed as inconclusive are left out. Where a call stands in place of a potency, no number is given. Calls of active or inactive are those of the source. Calls come from the whole dose curve; as a rule, active = well fitted inhibition curve with a large enough effect; inconclusive = small, poorly fitted or top-dose-only effect; inactive = flat fitted curve, though single readings scatter.

The assay is described as follows: qHTS for Inhibitors of Plasmodium falciparum (DD2) proliferation (AID 504314). The conditions noted are these: P. falciparum Dd2 in erythrocytes, SYBR Green growth, 72 h; series mostly up to 1.12 µM. The source says: Plasmodium falciparum is a virulent malarial parasite that kills 1-2 million people worldwide each year. Malaria not only inflicts tremendous suffering and morbidity on the human population, but has dramatically influenced the course of civilization with profound sociological and economic implications (Shah, S. 2010). Transmitted by mosquitoes, the sporozoite form of the parasite enters the blood stream to infect hepatocytes, where they become merozoites that infect red blood cells (erythrocytes). Within erythrocytes, merozoites begin a […] cycle of growth and division, after which the parasite is released to infect new red blood cells. Gametocytes, which form within erythrocytes as well, circulate in the bloodstream and are ingested by the mosquito, thereby completing the life cycle (see CDC website). To profile malarial lines for differential chemical responses and to identify inhibitors of malarial growth, an assay that measures P. falciparum growth and replication within erythrocytes was employed. This assay uses a DNA binding fluorescent dye (SYBR Green) to detect parasite DNA following cell lysis. Because mature erythrocytes lack DNA, only Plasmodium-derived DNA is detected. The P. falciparum line cp250, derived from a malarial isolate from Cambodia, (Mu, J., et al. 2010) was added to the panel of lines, Dd2, HB3, 7G8 and GB4 in this study.
Laboratory of Assay Development and Screening Technology [ADST] and NIH Chemical Genomics Center [NCGC]
Boston University, Chemistry Department, Center for Chemical Methodology and Library Development [CMLD-BU]
NIH National Institute of Allergy and Infectious Diseases [NIAID]
ADST Assay Protocol Summary:
The 1536-well SYBR Green viability assay was based on the method of Bennett et al (2004) and described previously in 1536-well format (Yuan J., et al. 2009). For screening 3 ul culture medium was dispensed into 1536 well black clear bottom plates (Aurora Biotechnologies) using a Multidrop Combi (Thermo Fisher Scientific Inc.), 23 nL compounds in DMSO were added by a pin transfer (Cleveland, P.H. and Koutz, P.J, 2005) using a pin tool-based delivery system (Kalypsys), and 5 ul of erythrocytes infected with P. falciparum one of five lines (cp250, Dd2, HB3, 7G8 or GB4, 0.3% parasitemia, 2.5% hematocrit final concentration) were added. The plates were incubated at 37C in a humidified incubator in 5% CO2 for 72 h, and 2 ul lysis buffer (20 mM Tris HCl, 10 mM EDTA, 0.16% saponin, 1.6% triton X, 10X SYBR Green I (supplied as 10,000X final concentration by Invitrogen) was added to each well. The plates were mixed for 25 sec with gentle shaking and incubated overnight at room temperature in the dark. The following morning, fluorescence intensity at 485(14) nm excitation and 535(25) nm emission wavelengths was measured on an EnVision (Perkin Elmer) plate reader. Plate reads were normalized relative to the control inhibitor (0.29 uM artemisinin) and vehicle (DMSO) wells present on each plate and then corrected by an algorithm using vehicle-only control plates at the beginning and end of the compound plate stack.
Shah, S. (2010). The Fever: how malaria has ruled humankind for 500,000 years. New York, Sarah Crichton Books.
CDC web site, http://www.cdc.gov/malaria/about/biology/index.html
Mu, J., Myers, R.A., Jiang, H., Liu, S., Ricklefs, S., Waisberg, M., Chotivanich, K., Wilairatana, P., Krudsood, S., White, N.J., et Plasmodium falciparum genome-wide scans for positive selection, recombination hot spots and resistance to antimalarial drugs Nature Genetics 2010, 42, pp 268-271
Bennett TN, Paguio, M., Gligorijevic, B., Seudieu, C., Kosar, A. D., Davidson, E., and Roepe, P. D. Novel, rapid, and inexpensive cell-based quantification of antimalarial drug efficacy Antimicrobial Agents Chemother. 2004, 48(5): pp 1807-10
Yuan J, Johnson RL, Huang RL, Wichterman J, Jiang HY, Hayton K, Fidock DA, Wellems TE, Inglese J, Austin CP, Su XZ. […]
For orientation: qHTS replaces the single test concentration by a dilution series.
Consider `COC/C=C/C1=CC2=CC(=O)C(C)(OC(=O)c3cnc4ccccc4n3)C(=O)C2=CN1C1CCCC1` (stereo not given), for which the Potency result was “inactive”.

For `CC1(OC(=O)C2CCCC2)C(=O)C=C2C=C(c3ccsc3)N(c3ccccc3)C=C2C1=O` (stereo not given), the Potency result is “inactive”.

Regarding `CC1(OC(=O)C2CCCC2)C(=O)C=C2C=C(c3ccsc3)N(c3ccc(CO)cc3)C=C2C1=O` (stereo not given), the Potency result was “inactive”.

As to `CCN1C(=O)N[C@@H](c2cccs2)C(C(=O)OC)=C1C`, the Potency entry was “inactive”.

Consider `COC(=O)C[C@H]1c2ccccc2[C@H]2C(=C[C@@H](C)[C@H]3C(=O)N(O)C(=O)[C@H]32)N1C(=O)OC`, for which the Potency entry is “inactive”.

As to `CCN(CC)CCCN1C=C2C(=O)C(C)(OC(=O)CCc3ccccc3)C(=O)C=C2C=C1c1ccc(C#N)cc1` (stereo not given), the Potency entry was “inactive”.

For the compound `C=C(C)C(=O)c1ccc2c(c1)OCO2`, the Potency result was “inactive”.

As to `CCCCn1c(C)cc2c(c1=O)[C@H]1O[C@](c3ccsc3)(Cc3ccccc31)O2`, the Potency entry was “inactive”.

For `CC#CCN1c2ccccc2[C@]23C[C@@H](C(=O)OC)N(C(=O)OCC)C2=NC(C(=O)OC)=C(C(=O)OC)[C@H]13`, the Potency entry is “inactive”.

On to `COC(=O)C1=C(C(=O)OC)[C@@H]2Nc3ccccc3[C@@]23C[C@@H](C(=O)OC)N(S(=O)(=O)c2ccc(C(F)(F)F)cc2)C3=N1`, for which the Potency entry is “inactive”.

As for `COC(=O)C1=C(C(=O)OC)[C@@H]2N(C)c3ccc(OC)cc3[C@@]23C[C@@H](C(=O)OC)N(S(=O)(=O)c2ccc([N+](=O)[O-])cc2)C3=N1`, the Potency result is “inactive”.

Consider `COC(=O)C1=C(C(=O)OC)[C@@H]2N(C)c3ccc(OC)cc3[C@@]23C[C@@H](C(=O)OC)N(S(=O)(=O)c2ccc(Br)cc2)C3=N1`, for which the Potency result was “inactive”.

On to `CCN1C(=O)N(C)[C@@H](c2ccccc2)C(C(C)=O)=C1C`, for which the Potency result was “inactive”.

`CC(C)(C)OC(=O)NCCCC1=CC2=CC(=O)C(C)(OC(=O)c3cccs3)C(=O)C2=CO1` (stereo not given): the Potency result is “inactive”.

Turning to `COC(=O)CCCC1=CC2=CC(=O)C(C)(OC(=O)c3cccs3)C(=O)C2=CN1Cc1ccccc1` (stereo not given), the Potency entry is “inactive”.

Regarding `COC(=O)CCC(=O)OC1(C)C(=O)C=C2C=C(C3CC3)N(c3ccccc3)C=C2C1=O` (stereo not given), the Potency result is “inactive”.

As for `C=CCN1c2ccccc2[C@]23C[C@@H](C(=O)OC)N(C(=O)c4cc(C)oc4C)C2=NC(C(=O)OC)=C(C(=O)OC)[C@H]13`, the Potency result is “inactive”.

With `COCCN1C=C2C(=O)C(C)(OC(=O)CCC(=O)OC)C(=O)C=C2C=C1C1CC1` (stereo not given), the Potency result was “inactive”.

On to `CCN(CC)CCCN1C=C2C(=O)C(C)(OC(=O)CCC(=O)OC)C(=O)C(Br)=C2C=C1c1ccc(OC)cc1` (stereo not given), for which the Potency result is “inactive”.

For the compound `CC(C)CN1C=C2C(=O)C(C)(OC(=O)CCc3ccccc3)C(=O)C=C2C=C1c1ccc(C#N)cc1` (stereo not given), the Potency entry was “inactive”.

For the compound `CCCCc1nc2c(c3c1C[C@H](C)OC3)CN(C(=O)Nc1cccc(C#N)c1)CC2`, the Potency result was “inactive”.

As for `COCCN1C(=O)N[C@@H](c2cccc(F)c2)C(C(=O)OC)=C1C`, the Potency entry is “inactive”.

For `CCCCS(=O)(=O)N1C2=NC(C(=O)OC)=C(C(=O)OC)[C@@H]3Nc4ccccc4[C@]23C[C@H]1C(=O)OC`, the Potency entry was “inactive”.

On to `CCN1C(=O)[C@@H]2[C@H]3[C@H](O)[C@H](O)CC(=NO[C@@H](C)c4cc(-c5c(C)cc(C)cc5C)no4)[C@@H]3CC[C@H]2C1=O`, for which the Potency result is “inactive”.

As to `CC#CCN1c2ccccc2[C@]23C[C@@H](C(=O)OC)N(C(=O)c4ccc(Br)cc4)C2=NC(C(=O)OC)=C(C(=O)OC)[C@H]13`, the Potency result was “inactive”.

`COC(=O)C1=C(C(=O)OC)[C@@H]2N(Cc3ccccc3)c3ccccc3[C@@]23C[C@@H](C(=O)OC)N(S(=O)(=O)c2cccs2)C3=N1`: the Potency result is “inactive”.

Regarding `COC(=O)C1=C(C(=O)OC)[C@@H]2N(C)c3ccc(OC)cc3[C@@]23C[C@@H](C(=O)OC)N(C(C)=O)C3=N1`, the Potency result is “inactive”.

With `COC(=O)CCCC1=CC2=CC(=O)C(C)(OC(=O)CCc3ccccc3)C(=O)C2=CO1` (stereo not given), the Potency result is “inactive”.

Regarding `COC(=O)CCC(=O)OC1(C)C(=O)C2=CN(CCCCO)C(c3ccc(OC)cc3)=CC2=C(Br)C1=O` (stereo not given), the Potency result was “inactive”.

Regarding `COC(=O)C1(C(=O)OC)CC(CO)C(=O)[C@@H]1c1ccccc1` (stereo not given in full), the Potency entry was “inactive”.

For `CCN1C(=O)N[C@@H](c2cccc(C(F)(F)F)c2)C(C(=O)OC)=C1C`, the Potency result was “inactive”.

With `CCCCC1=CC2=C(c3ccco3)C(=O)C(C)(OC(=O)c3ccc(OC)cc3)C(=O)C2=CN1C1CCCC1` (stereo not given), the Potency result is “inactive”.

`CCN1C(=O)N(S(=O)(=O)c2ccc(C)cc2)[C@@H](c2ccccc2)C(C(=O)OC)=C1C`: the Potency entry is “inactive”.

Regarding `COCC(=O)N1CCc2nc(COc3ccccc3)c3c(c2C1)CO[C@@H](C)C3`, the Potency entry was “inactive”.

Consider `COC(=O)N[C@@H](c1cccc(C)c1)C(C(C)=O)C(=O)OC` (stereo not given in full), for which the Potency entry was “inactive”.

For `COC(=O)N1C(/C=C/c2ccc3c(c2)OCO3)=Cc2ccccc2C1CC(C)=O` (stereo not given), the Potency entry is “inactive”.

As to `COC(=O)c1ccccc1S(=O)(=O)N1CCc2nc(COc3ccccc3)c3c(c2C1)CO[C@@H](C)C3`, the Potency result was “inactive”.

Turning to `CCCCC1=CC2=CC(=O)C(C)(OC(=O)CC)C(=O)C2=CN1Cc1ccc2c(c1)OCO2` (stereo not given), the Potency entry is “inactive”.

Regarding `C=CCN1c2ccccc2[C@]23C[C@@H](C(=O)OC)N(S(=O)(=O)c4c(C)noc4C)C2=NC(C(=O)OC)=C(C(=O)OC)[C@H]13`, the Potency entry was “inactive”.

Regarding `COc1cccc(CC(=O)N2CCc3nc(-c4ccc(OC)cc4C)c4c(c3C2)CO[C@@H](c2ccccc2)C4)c1`, the Potency result is “inactive”.

(Values after PubChem BioAssay (NCATS).)
